# Many of the other results were omitted from the sample, so hits are more common in it than they were.
# ERG Ets-DNA blk = qHTS for Small Molecule Inhibitors of the ERG Ets/DNA interaction; Potency, µM (doses to about 76.9 µM), usual class: inhibitors; fluorescence polarization, His-ERG Ets domain / labelled DNA; AID 624246, 2012; 0.028% of 370,000 active; active = well fitted inhibition curve with a large enough effect in the polarisation, with a control signal flat; inconclusive = small, poorly fitted or top-dose-only effect, or effect the other way, or a change in a side signal; inactive = no such curve, though single readings can be large or run the other way; the % refers to the polarisation;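 also: polarization taken with two DNA probes labelled with fluorescein and Texas red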
# Target sequence (P11308 whole entry, looked up, the tested form may be a part): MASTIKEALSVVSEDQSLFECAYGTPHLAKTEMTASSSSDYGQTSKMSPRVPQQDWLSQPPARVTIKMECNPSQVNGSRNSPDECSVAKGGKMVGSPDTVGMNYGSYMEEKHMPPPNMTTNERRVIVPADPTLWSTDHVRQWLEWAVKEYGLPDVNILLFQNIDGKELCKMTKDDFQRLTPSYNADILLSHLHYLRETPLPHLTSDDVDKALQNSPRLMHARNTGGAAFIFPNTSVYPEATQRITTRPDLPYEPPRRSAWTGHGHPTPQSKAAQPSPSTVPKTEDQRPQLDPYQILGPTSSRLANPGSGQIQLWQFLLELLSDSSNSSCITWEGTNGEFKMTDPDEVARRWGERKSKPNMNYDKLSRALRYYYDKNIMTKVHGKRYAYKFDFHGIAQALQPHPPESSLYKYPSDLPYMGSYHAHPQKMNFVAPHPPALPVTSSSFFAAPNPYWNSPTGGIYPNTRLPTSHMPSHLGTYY
#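 His-tagged ERG Ets domain (1 uM in the protein solution; 300mM KCl, 50mM Tris-HCl, 1mM EDTA, 1mM DTT, pH 7.5) received compound, then a probe mix of 5 nM fluorescein-DNA and 100nM Texas-615-DNA. Fluorescence polarization was read for both dyes.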
# a7 integrin act = qHTS for Activators of Integrin-Mediated Alleviation for Muscular Dystrophy; alpha7betagal myoblasts, beta-gal FDG fluorescence, 48 h; Potency, µM (series often up to 38.3 µM), hits mostly activators; 0.064% of 350,000 active; also: nearly all actives have a fitted effect of over 60% in size
#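 Alpha7betagal+/- myoblasts (passage 13) were plated 16-24 hr, then exposed to compounds (1:260 dilution of DMSO stock) for 48 hours at 37C. After MPER lysis, β-galactosidase reporter activity was read as FDG fluorescence (ex 480/em 540) after 30 minutes.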
# Gal4-VP16 FLuc = VP16 counterscreen qHTS for inhibitors of ROR gamma transcriptional activity | AID 2546, 2010 | Drosophila S2 Gal4-VP16 UAS-luciferase, luminescence, 20 h | Potency, µM (doses to about 53.6 µM), most hits filed as inhibitors | 3.5% of 310,000 active;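 also: Gal4-VP16 expression switched on by copper sulfate through the metallothionein promoter; nearly all actives have a fitted effect of over 50% in size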
# Giardia kill = Small Molecules that selectively kill Giardia lamblia: qHTS; Giardia lamblia trophozoite viability; activity change, % at 7.66 µM, hits read low; 0.15% of 340,000 active; AID 540267, 2011; in the data active = activity change below about -80%; inconclusive = between about -30% and that limit;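 also: parasites exposed to compound for two days anaerobically before the ATP read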
#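 Each well holds 100 Giardia trophozoites and compound. After two days (48 hrs) at 37 deg C in anaerobic conditions, ATP is quantified by luminescence.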
# RORg inh = qHTS for inhibitors of ROR gamma transcriptional activity. AID 2551, 2010. 5.4% of 310,000 active. Nuclear receptor ROR-gamma (Mus musculus), P51450. Drosophila S2 Gal4-RORgamma UAS-luciferase reporter, 20 h. Potency, µM (titrated, usually from 53.6 µM), actives largely listed as inhibitors; also: nearly all actives have a fitted effect of over 60% in size
#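 Read-out: Photinus luciferase luminescence; inhibitors lower reporter signal. Insect Schneider cells with Gal4-ROR gamma fusion under metallothionein promoter, UAS reporter; 700 uM final copper sulfate induction, 20 hr, ambient temperature.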
# Numbers stand for hits; – = inactive; ? = inconclusive; · = not tested or not shown; [ ] = dose if it differs, or a comment. Unless noted, calls follow the shape of the dose curve; as a rule, active = well fitted curve in the direction sought with a large enough effect; inconclusive = small, poorly fitted or top-dose-only effect, or another doubt; inactive = no such curve, though single readings can be large; an effect the other way counts as inactive or inconclusive.
SMILES,ERG Ets-DNA blk,a7 integrin act,Gal4-VP16 FLuc,Giardia kill,RORg inh
COc1cccc(C(=O)NC(=S)Nc2ccccc2N2CCCCC2)c1,–,–,5µM,–,2.5µM
CCC(CC)C(=O)Nc1nnc(SCc2cc(=O)n3cccc(C)c3n2)s1,–,·,·,·,·
CC(C)CN(C(=O)COC(=O)Cc1cccc2ccccc12)c1c(N)n(Cc2ccccc2)c(=O)[nH]c1=O,–,–,·,–,·
CCOC(=O)C1CCCN(CC(=O)N(C)c2c(N)n(Cc3ccccc3)c(=O)[nH]c2=O)C1 (stereo not drawn),–,–,·,–,·
O=C(COCc1cc(-c2cccs2)on1)Nc1ccc(OC(F)(F)F)cc1,–,·,·,·,·
CCOc1ccc(CCN2CN(CC)CNC2=S)cc1OCC,–,–,?,–,13µM
CC(C)(C)C(=O)NC(=S)Nc1ccc(Cc2ccncc2)cc1,–,–,12.6µM,–,12.6µM
Cc1[nH]c2ccc(Br)cc2c(=S)c1C/C=C/Cl,–,–,–,–,7.9µM
Cc1ccc(-n2c(CSc3nc(C)cc(C)n3)n[nH]c2=S)cc1,–,–,–,–,14µM
CCOc1ccc2nc(N/C(N)=N/C(=S)Nc3ccc(C)c(C)c3)nc(C)c2c1,–,–,?,–,1.8µM
Cc1ccc(CSc2nc3ccccc3c(=O)[nH]2)cc1,–,–,–[10 µM],–,–
C/C(=N\NC(=O)c1ccccc1NC(=O)c1ccc(Cl)cc1)c1ccncc1,–,–,0.89µM,-96,0.56µM
CSc1cc(-c2ccc(Cl)cc2)c(C(=O)NC(C)C)s1,–,–,–,–,–
Oc1ccc(N=Nc2ccc3c(c2)OCCO3)c2ncccc12,–,–,0.398µM,–,0.316µM
CCn1c(CNc2ccc(C(=O)O)cc2)nc2ccccc21,·,–,–,–,10µM
O=C(N=Nc1c(O)[nH]c2ccccc12)c1ccc(CN2CCOCC2)cc1,–,–,–,–,–
CCOC(=O)c1c(NC(=S)NCCc2ccccc2)sc2c1CC(C(C)C)OC2 (stereo not drawn),–,–,1.3µM,–,2.5µM
COc1ccc(/C=C/c2nc3ccccc3n2Cc2ccc(OC)c(OC)c2)cc1,–,–,?,–,12.6µM
O=[N+]([O-])c1ccc(O)c(/C=N/NC2=NS(=O)(=O)c3ccccc32)c1,–,–,1.26µM,–,1.26µM
C=CCn1c(O)c(N=NC(=O)c2ccc3c(c2)OCO3)c2ccccc21,–,–,–,–,–
O=C(CSc1n[nH]c(-c2cccs2)n1)NCc1cccs1,–,–,–,–,–
O=C(N/N=C1/C[C@@H](O)[C@@H](O)[C@@H]2[C@@H]3C(=O)N(C[C@@H]4CCCO4)C(=O)[C@H]3CC[C@@H]12)OCc1ccccc1,·,·,–[10 µM],·,–[10 µM]
CC12CCC(O)CC1=CCC1C2CCC2(C)C1CCC21CCC(=O)O1 (stereo not drawn),–,–,–,–,–
CCCOc1cccc(-c2cc(C(=O)NN)c3ccccc3n2)c1,–,–,?,–,11µM
CCCCNc1sc(S(=O)(=O)CCC)nc1S(=O)(=O)c1ccc(C)cc1,–,·,·,·,·
SMILES,ERG Ets-DNA blk,a7 integrin act,Gal4-VP16 FLuc,Giardia kill,RORg inh
Cc1cc(C(=O)COc2ccccc2C(N)=O)c(C)n1CC1CCCO1 (stereo not drawn),–,–,10µM,–,–
Cc1cccc(C2=N[C@@H](Cc3ccccc3)CO2)c1,·,·,–,·,–
O=C(NNc1cccc(Cl)n1)Nc1ccc(F)cc1,–,–,–,–,–
COc1ccc(C(=O)OCc2nc(N)nc(Nc3ccccc3C)n2)cc1OC,–,–,–,–,18µM
Cc1ccc(C(C(=O)NCc2ccco2)N(C(=O)CNC(=O)c2cccs2)c2c(C)cccc2C)cc1 (stereo not drawn),–,–,15.8µM,?,?
Cc1cccc(C)c1NC(=S)NCCc1ccc(O)c(O)c1,–,–,?,–,7.94µM
CCOC(=O)C(=CNc1cccnc1Oc1ccc(C)c2c1CCC2)C(=O)OCC,–,–,–,–,–
COc1cccc(/C=N/NC(=O)CSc2ccccc2C)c1OC,–,–,–,–,–
O=[N+]([O-])c1cccc(-c2ccc(/C=N/NC(=S)Nc3cccc(F)c3)o2)c1,–,–,7.1µM,–,0.89µM
COCCN(C(=O)COC(=O)Cc1cccc(OC)c1)c1c(N)n(CC(C)C)c(=O)[nH]c1=O,–,–,·,–,·
COc1ccc(CCNC(=O)Cn2nc(C)n3c(cc4cc(F)ccc43)c2=O)cc1OC,–,·,·,·,·
CC1(c2nnc(Cc3ccccc3)o2)CC(c2cccc(F)c2)=NO1 (stereo not drawn),–,–,·,–,·
